Results on 134 variants are retold here after the emibetuzumab library of Makowski et al. (2022).

This is one part of the list. The hit rate among all sequences tested is not known here.

Sequences and labels used below:
B1: VH:VL chains; a variant is named by its letters at X, in order (parent)
chain 1: QVQLVQSGAEVKKPGASVKVSCKASGYTFTDYXMHWVRQAPGQGLEWMGXVNPNXXXTTYNQKFEGRVTMTTDTSTSTAYMELRSLRSDDTAVYYCARXNXLDXWGQGTTVTVSS
chain 2: DIQMTQSPSSLSASVGDRVTITCSVSSSVSSIYLHWYQQKPGKAPKLLIYSTSNLASGVPSRFSGSGSGTDFTLTISSLQPEDFATYYCQVYSGYPLTFGGGTKVEIK

This assay covers variants of B1. Nature of the assay: yeast display scFab, FACS + sequencing. As to conditions: with MET. Put shortly: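 Heavy-chain CDR mutant scFab yeast surface library, enriched by two magnetic rounds on HGFR-Fc-coated Protein A beads and then by FACS. Cells were labelled with 1 nM HGFR-Fc in PBSB with 1% milk and anti-Myc for 3 h at room temperature, and the top 50% antigen-positive cells were gated. Round-3 sorted and input populations were deep sequenced in two replicates. Antigen binding call: positive if a sequence occurred in both antigen-positive samples, negative if it occurred only in input.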
Take VAREDDLS: the antigen binding call is on record as “no binding”.
As to VEGGGDGA, the antigen binding call is listed as “no binding”.
On to ATGRADVY, for which the antigen binding call is recorded as “no binding”.
For VEEASSWA the value was “no binding”; for SGGGNDLA chain 1 R87K, “no binding”; for DRAGDSWA, “no binding”.
Turning to YRRGDAWD, the antigen binding call was “binds”.
For YAAGSSWD, the antigen binding call is recorded as “no binding”.
For YRAGSSWD the value was “binds”.
As to DRAGDSWD, the antigen binding call is reported as “no binding”.
With YRRGASWD, the antigen binding call was “binds”.
Then YRAGDSWD, with “binds”.
Take DETKGDWD: the antigen binding call is “no binding”.
Regarding YRAGGSWF, the antigen binding call is on record as “binds”.
For the variant YEGAASWF, the antigen binding call is reported as “no binding”.
Consider YRRGDSWD, for which the antigen binding call was “binds”.
With YRAKGSWD, the antigen binding call is on record as “binds”.
YRARGAWD: the antigen binding call was “binds”.
For VTGTGDWV the value was “no binding”; for VEEEGSVV, “no binding”; for DAKEGDAV, “no binding”.
As for DTGGGAWD, the antigen binding call is “no binding”.
With FREGASWD, the antigen binding call was “no binding”.
For the variant YKARGSWD, the antigen binding call was “binds”.
On to YRRGDSAD, for which the antigen binding call was “binds”.
FRAGSSWD: the antigen binding call is reported as “binds”.
For VEAGSDGV the value was “no binding”; for VEKEGDGV, “no binding”.
On to DTTGSASF, for which the antigen binding call is given as “no binding”.
Take YRAGGYGD: the antigen binding call is on record as “binds”.
For YRAGGVGD, the antigen binding call is “binds”.
As for YRKENYGD, the antigen binding call was “no binding”.
For VKGRGSAY, the antigen binding call is given as “binds”.
Consider YKGRGSAY, for which the antigen binding call was “binds”.
As for VAGTGDVF, the antigen binding call was “no binding”.
As to YRGRSAGV, the antigen binding call is listed as “binds”.
As for FKGRGFGV, the antigen binding call is given as “no binding”.
Then YTGKSVAV, with “no binding”; and YRGKSAAV, with “binds”; and YRGRTAAV, with “binds”.
With FRGRGFGV, the antigen binding call was “binds”.
As for YRERTAAV, the antigen binding call is given as “no binding”.
Take DTREGAVV: the antigen binding call is listed as “no binding”.
Regarding VAGGDYLV, the antigen binding call was “no binding”.
DKGGGDVA: the antigen binding call is reported as “no binding”.
Take AGEGNSWA: the antigen binding call is listed as “no binding”.
VAGTGDGA: the antigen binding call is recorded as “no binding”.
In the case of YRGRSFAV, the antigen binding call is “no binding”.
Then YAGRTAGV, with “no binding”; and YRRRTAAV, with “binds”.
Turning to YRGRGFGV, the antigen binding call is reported as “binds”.
For YRGRTAGV the value was “binds”; for YRGRSFGV, “binds”.
Take DRGRDFGV: the antigen binding call was “no binding”.
Turning to VRGRDFGV, the antigen binding call was “no binding”.
For SEARNDGA the value was “no binding”; for DAGGDAGD, “no binding”.
Consider VTRGADAA, for which the antigen binding call is given as “no binding”.
As to AARADDSV, the antigen binding call is “no binding”.
Then YRTRGSLY, with “binds”; and YRTRGSGY, with “binds”.
In the case of YATEDDWV, the antigen binding call was “no binding”.
As to VETGNAVY, the antigen binding call is recorded as “no binding”.
As to SEARSDLY, the antigen binding call was “no binding”.
As for FAEGSYAF, the antigen binding call is given as “no binding”.
Take VGAEDDVA: the antigen binding call was “no binding”.
Then SGETGDSV, with “no binding”; and FRGRSSAA, with “binds”.
With FRGRGSAA, the antigen binding call is listed as “binds”.
For VTGRGDVA, the antigen binding call is recorded as “no binding”.
As to DKEGGSGV, the antigen binding call is reported as “no binding”.
For YREGGSGV the value was “binds”; for DREEGAGV, “no binding”; for YREGGAGV, “binds”.
Take VEKEGDWY: the antigen binding call is “no binding”.
For the variant SAREGDLA, the antigen binding call was “no binding”.
Turning to VRAKGSAD, the antigen binding call is “binds”.
Regarding VTAGDSAD, the antigen binding call is listed as “no binding”.
Regarding VAGTGSAD, the antigen binding call is “no binding”.
On to VEEEGSAD, for which the antigen binding call was “no binding”.
On to VRAGGSAD, for which the antigen binding call was “binds”.
On to VARETDVA, for which the antigen binding call is recorded as “no binding”.
VKGRGAWA: the antigen binding call is “binds”.
Regarding VKTGGSWA, the antigen binding call is given as “no binding”.
For the variant VKGRGFAA, the antigen binding call is reported as “no binding”.
Then VKGRGSWA, with “binds”.
VKGRGDAA: the antigen binding call was “no binding”.
In the case of DEGRGSWA, the antigen binding call is given as “no binding”.
VTRGADGV: the antigen binding call is “no binding”.
For the variant VAGGDFGV, the antigen binding call is “no binding”.
With FRGKGASD, the antigen binding call is listed as “binds”.
Consider SAGTGSWD, for which the antigen binding call is “no binding”.
On to SKKRGSWD, for which the antigen binding call is on record as “binds”.
On to SKKTGSVD, for which the antigen binding call is given as “no binding”.
In the case of SKGKGSWD, the antigen binding call was “binds”.
For FRGKGSWD the value was “binds”; for VEAGDDWV, “no binding”.
As to SGRGNDGV, the antigen binding call is on record as “no binding”.
As to DTGGDDWF, the antigen binding call is listed as “no binding”.
On to DAGGGDAV, for which the antigen binding call is reported as “no binding”.
Regarding FAGTGSWD, the antigen binding call was “no binding”.
For FKGKGSWD, the antigen binding call was “binds”.
As for FRGTSFGD chain 1 T58I, the antigen binding call is “no binding”.
FRGTGFVD: the antigen binding call is “binds”.
Then YAGTGFVD, with “no binding”.
In the case of YKGKGSWD, the antigen binding call was “binds”.
As for FRGKGAWD, the antigen binding call is listed as “binds”.
AAGGNAWS chain 1 G66S: the antigen binding call is “no binding”.
Then DGGKGAVD, with “no binding”.
Consider FRGKGAVD, for which the antigen binding call is “binds”.
Take YKGRSAAA: the antigen binding call is “binds”.
Take YKGGSAAA: the antigen binding call is given as “binds”.
With YKGGSSAA, the antigen binding call is “binds”.
DKGEGAAA: the antigen binding call was “no binding”.
For DKGGSAVV, the antigen binding call is given as “no binding”.
Then FKGGSSAA, with “no binding”; and DKGGSDVA, with “no binding”.
As to DEGGTDVF, the antigen binding call was “no binding”.
Consider DGGKNDWV, for which the antigen binding call is listed as “no binding”.
Take DAGGASSS: the antigen binding call was “no binding”.
Then YTERNFGV, with “no binding”; and FRGGGSGF, with “binds”; and DRAGDSGF, with “no binding”.
For FRARSSGF, the antigen binding call is reported as “binds”.
On to FRAGGSLF, for which the antigen binding call was “binds”.
With FTARSAGF, the antigen binding call was “no binding”.
Consider FRGRGSGF, for which the antigen binding call is listed as “binds”.
For FRGRDFLF, the antigen binding call is reported as “no binding”.
Then FRGADSGF chain 1 R98K, with “no binding”; and DGGKNSVD, with “no binding”; and VEGGGFSV, with “no binding”.
For VEAGDDAV the value was “no binding”; for ATAGSDGV, “no binding”.
Turning to DAARGDGA, the antigen binding call is reported as “no binding”.
